The text below walks through data of PubChem BioAssay AID588511 (Johns Hopkins Ion Channel Center, 2011).

Out of some 310,000 compounds screened, about 3,600 (1.2%) were called active.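 Rule for the calls: active = ratio plate-corrected score three or more library SD toward inhibition, starting fluorescence score within five deviations; inactive = the rest.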 The list comes from a sample in which actives are over-represented; it also holds similar structures and randomly drawn compounds.

The target in this experiment is Anoctamin-1 (Mus musculus) (UniProt Q8BHY3). Description: TMEM16A chloride channel inhibitors, primary screen, cell-based, HTS (AID 588511).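 For normalized B-score (activity score, 25-100; higher = stronger inhibition): score derived from kinetic fluorescence span divided by baseline fluorescence per well.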 The note with it: HEK293 TMEM16A/YFP iodide influx fluorescence, ionomycin; at 10 µM.
Chain of Anoctamin-1 (Mus musculus) (Q8BHY3 whole entry, looked up): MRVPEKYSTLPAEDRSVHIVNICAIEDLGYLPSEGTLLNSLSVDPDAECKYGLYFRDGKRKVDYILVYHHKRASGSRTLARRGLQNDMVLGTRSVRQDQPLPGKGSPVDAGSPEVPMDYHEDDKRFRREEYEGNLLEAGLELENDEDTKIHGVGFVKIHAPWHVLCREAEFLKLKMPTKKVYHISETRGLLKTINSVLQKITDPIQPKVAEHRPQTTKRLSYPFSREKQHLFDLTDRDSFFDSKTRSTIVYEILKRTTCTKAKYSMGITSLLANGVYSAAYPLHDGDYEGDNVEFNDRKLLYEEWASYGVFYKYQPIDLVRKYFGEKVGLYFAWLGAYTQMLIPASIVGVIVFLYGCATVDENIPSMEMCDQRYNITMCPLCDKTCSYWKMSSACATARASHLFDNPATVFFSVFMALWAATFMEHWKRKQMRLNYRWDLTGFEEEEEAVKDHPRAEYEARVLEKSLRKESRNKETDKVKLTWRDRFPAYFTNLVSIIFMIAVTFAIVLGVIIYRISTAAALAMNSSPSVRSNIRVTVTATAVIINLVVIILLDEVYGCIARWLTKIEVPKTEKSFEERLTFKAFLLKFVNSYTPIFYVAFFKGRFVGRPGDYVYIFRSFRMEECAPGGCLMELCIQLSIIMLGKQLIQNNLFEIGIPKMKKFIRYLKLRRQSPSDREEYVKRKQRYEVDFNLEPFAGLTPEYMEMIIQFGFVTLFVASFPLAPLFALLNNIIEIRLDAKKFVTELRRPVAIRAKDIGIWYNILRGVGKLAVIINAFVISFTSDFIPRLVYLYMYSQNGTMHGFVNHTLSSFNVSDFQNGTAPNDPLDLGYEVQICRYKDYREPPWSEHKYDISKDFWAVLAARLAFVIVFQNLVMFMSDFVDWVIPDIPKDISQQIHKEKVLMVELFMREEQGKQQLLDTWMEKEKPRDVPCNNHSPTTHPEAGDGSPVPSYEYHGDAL
Consider `COc1ccc(CNC(=O)CN(Cc2ccccc2Cl)C(=O)c2csnn2)cc1`, for which the normalized B-score (activity score, 25-100; higher = stronger inhibition) entry was “inactive”.

`CCOC(=O)c1cc(NC(=O)c2cccnc2)ccn1`: the normalized B-score (activity score, 25-100; higher = stronger inhibition) result is “inactive”.

For the compound `CC1CCCCN1C(=O)Cn1c(=O)oc2cc(S(=O)(=O)N3CCCCC3)ccc21` (stereo not drawn), the normalized B-score (activity score, 25-100; higher = stronger inhibition) result was “inactive”. Regarding `Oc1cc2c(cc1O)CN(C(=S)NCCc1ccc(Cl)cc1)CCC2`, the normalized B-score (activity score, 25-100; higher = stronger inhibition) was 25 (active). On to `Cc1ccc(C)c(N2CCN(C(=O)CCCCCn3c(=S)[nH]c4ccc(N5CCOCC5)cc4c3=O)CC2)c1`, for which the normalized B-score (activity score, 25-100; higher = stronger inhibition) result is “inactive”.

Consider `CCn1c(SCC(=O)NCC2CCCO2)nc2cc(S(=O)(=O)N3CCCCC3)ccc21` (stereo not drawn), for which the normalized B-score (activity score, 25-100; higher = stronger inhibition) entry is “inactive”. In the case of `CCSc1nsc(NC(=O)Nc2cccc(C(C)=O)c2)n1`, the normalized B-score (activity score, 25-100; higher = stronger inhibition) entry was “inactive”.

For the compound `CCOC(=O)Cc1c(C)nc2c(C#N)c(C)nn2c1C`, the normalized B-score (activity score, 25-100; higher = stronger inhibition) entry was “inactive”. Regarding `Cc1ccccc1NC(=O)Nc1ccccc1N1CCCCC1`, the normalized B-score (activity score, 25-100; higher = stronger inhibition) entry is “inactive”. For the compound `CCCCCCCCCCCCN1C(=O)CSC1c1cccnc1` (stereo not drawn), the normalized B-score (activity score, 25-100; higher = stronger inhibition) is 25 (active). In the case of `O=C(Nc1nc2ccc([N+](=O)[O-])cc2s1)c1ccc(S(=O)(=O)N2CCCc3ccccc32)cc1`, the normalized B-score (activity score, 25-100; higher = stronger inhibition) was 100 (active). On to `CCOc1ccc(NC(=O)CCCCCN2C(=O)[C@@H]3Cc4ccccc4CN3C2=O)cc1`, for which the normalized B-score (activity score, 25-100; higher = stronger inhibition) result is “inactive”. As to `COc1ccc(-c2c(-c3ccc(OC)cc3O)nc(C)nc2C(F)(F)F)cc1`, the normalized B-score (activity score, 25-100; higher = stronger inhibition) result was “inactive”. As for `COC(=O)c1ccc(NC(=O)c2ccccc2NS(=O)(=O)c2ccccc2)cc1`, the normalized B-score (activity score, 25-100; higher = stronger inhibition) is 100 (active). In the case of `CSc1cccc(NC(=S)N(C(C)C)C(C)c2ccccn2)c1` (stereo not drawn), the normalized B-score (activity score, 25-100; higher = stronger inhibition) was 25 (active). Turning to `O=C(Nc1cccc2ccccc12)N1CCN(Cc2ccc3c(c2)OCO3)CC1`, the normalized B-score (activity score, 25-100; higher = stronger inhibition) result was “inactive”. `COc1cccc(OC)c1C(=O)Nc1c(C(=O)N2CCN(c3ccccn3)CC2)oc2ccccc12`: the normalized B-score (activity score, 25-100; higher = stronger inhibition) result is “inactive”.

For `CN(C)CCCN(C(=O)c1ccc(S(=O)(=O)N2CCCc3ccccc32)cc1)c1nc2ccc(F)cc2s1`, the normalized B-score (activity score, 25-100; higher = stronger inhibition) result was “inactive”. For `CCOC(=O)c1ccc(-n2c(CCC(=O)O)ccc2-c2ccccc2)cc1`, the normalized B-score (activity score, 25-100; higher = stronger inhibition) entry is “inactive”.

With `O=C(Nc1cccc(S(=O)(=O)N2CCCCC2)c1)c1ccc2c(c1)OCO2`, the normalized B-score (activity score, 25-100; higher = stronger inhibition) result is “inactive”. As for `COc1ccc(S(=O)(=O)N2CCN(C(=S)NCC3CCCO3)CC2)cc1OC` (stereo not drawn), the normalized B-score (activity score, 25-100; higher = stronger inhibition) entry was “inactive”. Next, `COc1cccc(CNS(=O)(=O)c2ccc3c(c2)CC(C)N3C(C)=O)c1` (stereo not drawn): “inactive”; `S=C(Nc1ccc(Br)cc1Cl)NC1CCN(Cc2ccccc2)CC1`: “inactive”. Consider `CC(=O)N(C1=C(Cl)C(=O)c2ccccc2C1=O)c1ccc(C(=O)O)cc1`, for which the normalized B-score (activity score, 25-100; higher = stronger inhibition) was 100 (active). Consider `Clc1ccc(-c2nc3ccccn3c2CN2CCSCC2)cc1`, for which the normalized B-score (activity score, 25-100; higher = stronger inhibition) entry is “inactive”. With `Cc1cccc(N=C2SC(C)CN2C(=O)CN2C(=O)NC3(CCCC3)C2=O)c1` (stereo not drawn) the entry was “inactive”. Next, `Cc1ccnc(N2C(=O)c3ccccc3C2Nc2ccc3c(c2)OCCO3)c1` (stereo not drawn): “inactive”; `COc1ccc(NC(=O)c2cnc(NS(=O)(=O)c3ccccc3)nc2)cc1`: “inactive”. Regarding `COc1ccc(NC(=O)CCS(=O)(=O)c2cc3c(cc2Cl)NC(=O)CO3)cc1OC`, the normalized B-score (activity score, 25-100; higher = stronger inhibition) result is “inactive”.

With `Cc1ccc(NC(=O)C(C)c2cccc(C(=O)c3ccccc3)c2)cc1` (stereo not drawn), the normalized B-score (activity score, 25-100; higher = stronger inhibition) is 100 (active). Turning to `CC1(N2CCOCC2)CC2(O)C(=[N+]1[O-])CCc1nonc12` (stereo not drawn), the normalized B-score (activity score, 25-100; higher = stronger inhibition) result was “inactive”. `COc1ccccc1-n1cnc2cc(NS(=O)(=O)c3ccccc3)ccc21`: the normalized B-score (activity score, 25-100; higher = stronger inhibition) entry is “inactive”. Next, `COc1ccc(CCNC(=O)c2nnc(CS(=O)(=O)c3ccccc3)o2)cc1OC`: “inactive”. With `O=C(CN1C(=O)/C(=C/c2ccccc2F)Sc2ccccc21)NCc1cccnc1`, the normalized B-score (activity score, 25-100; higher = stronger inhibition) is 100 (active). As to `CCCn1c(C(C)Nc2nc(-c3ccc(C)cc3)cs2)nc2cc(Cl)c(N3CCCCC3)cc21` (stereo not drawn), the normalized B-score (activity score, 25-100; higher = stronger inhibition) result was “inactive”.

Consider `Cc1ccccc1S(=O)(=O)N1[C@@H](c2cccc(Cl)c2)C(C(=O)O)=CC[C@H]1c1ccc(Cl)cc1`, for which the normalized B-score (activity score, 25-100; higher = stronger inhibition) is 100 (active). For the compound `CCCOc1ccc(-c2nc(N)n[nH]2)cc1`, the normalized B-score (activity score, 25-100; higher = stronger inhibition) result is “inactive”. `Cc1ccccc1C(=O)N1CCC(C(=O)Oc2ccc(C#N)cc2)CC1`: the normalized B-score (activity score, 25-100; higher = stronger inhibition) entry was “inactive”.

On to `Cc1occc(=O)c1OCc1ccc(F)cc1`, for which the normalized B-score (activity score, 25-100; higher = stronger inhibition) entry was “inactive”. Regarding `O=C(Cc1ccccn1)c1ccc(O)cc1O`, the normalized B-score (activity score, 25-100; higher = stronger inhibition) result is “inactive”.

As to `Cc1cc(C)cc(NS(=O)(=O)c2ccc(F)cc2)c1`, the normalized B-score (activity score, 25-100; higher = stronger inhibition) result is “inactive”. In the case of `C=CCn1c2ccccc2c2nnc(SCc3[nH]c(=O)[nH]c3C(=O)CCCCC(=O)OCC)nc21`, the normalized B-score (activity score, 25-100; higher = stronger inhibition) entry is “inactive”. Turning to `COc1cccc(C(=O)NNS(=O)(=O)c2ccc(F)cc2)c1`, the normalized B-score (activity score, 25-100; higher = stronger inhibition) entry is “inactive”.

Take `COCc1c(C(=O)N/N=C(\C)c2ccncc2)nnn1-c1nonc1N`: the normalized B-score (activity score, 25-100; higher = stronger inhibition) entry is “inactive”. With `CCN1CCN(c2cc3nc(C)n(Cc4ccccc4)c(=O)c3cc2NC(=O)c2ccccc2F)CC1` the entry was “inactive”; with `CC(C)CC(CCc1ccccc1)OS(N)(=O)=O` (stereo not drawn), “inactive”. Regarding `COc1ccc(C(C#N)N2N=C(C)CC2(C)C)cc1` (stereo not drawn), the normalized B-score (activity score, 25-100; higher = stronger inhibition) entry was “inactive”. As for `Cc1ccccc1NC(=O)CNc1ccccc1N1CCCCC1`, the normalized B-score (activity score, 25-100; higher = stronger inhibition) entry was “inactive”. Regarding `COc1ccc(C(C#N)(CC(=O)O)c2cnccn2)cc1OC` (stereo not drawn), the normalized B-score (activity score, 25-100; higher = stronger inhibition) result is “inactive”. With `Cc1ccc(C)c(N2CCN(C(=O)CCCCn3c(=O)[nH]c4ccccc4c3=O)CC2)c1` the figure was 25 (active). On to `CC(=O)Nc1ccc(S(=O)(=O)Nc2cc(C)cn(Cc3ccc(C)cc3)c2=O)cc1`, for which the normalized B-score (activity score, 25-100; higher = stronger inhibition) result was “inactive”. On to `O=C(N/N=C/c1cc(Cl)cc([N+](=O)[O-])c1O)C(O)(c1ccccc1)c1ccccc1`, for which the normalized B-score (activity score, 25-100; higher = stronger inhibition) was 100 (active). On to `CC1Cc2ccccc2N1C(=O)CSc1nnc(C2CC2)n1C` (stereo not drawn), for which the normalized B-score (activity score, 25-100; higher = stronger inhibition) result was “inactive”.
